Active and inactive are the calls of the source. How the source made its calls: active means hit-call score of the fitted dose curve at least 0.9, where 1 is the maximum; inactive means score below 0.9.
Key:
[1] = ATG_CRE_CIS: Attagene CIS-FACTORIAL HepG2 Assay for human cAMP Responsive Element (CRE) binding protein 3 (AID 2282926); details: HepG2 CRE cis-reporter, Attagene multiplexed mRNA; actives raise or lower the signal
In short: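 Capillary electrophoresis of 6-FAM-labelled, HpaI-digested PCR products quantified reporter transcripts. These came from HepG2 transiently transfected with cis-element reporters and exposed to test chemicals for 24 hours, with DMSO defining baseline activity.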

[2] = target: CCAAT/enhancer-binding protein beta (Homo sapiens) (UniProt P17676); assay: ATG_C_EBP_CIS: Attagene CIS-FACTORIAL HepG2 Assay for human CCAAT/Enhancer Binding Protein (C/EBP) beta (AID 2282927); details: HepG2 Attagene cis-factorial transcription factor reporter; actives raise or lower the signal
CCAAT/enhancer-binding protein beta (Homo sapiens), sequence (P17676 whole entry, looked up): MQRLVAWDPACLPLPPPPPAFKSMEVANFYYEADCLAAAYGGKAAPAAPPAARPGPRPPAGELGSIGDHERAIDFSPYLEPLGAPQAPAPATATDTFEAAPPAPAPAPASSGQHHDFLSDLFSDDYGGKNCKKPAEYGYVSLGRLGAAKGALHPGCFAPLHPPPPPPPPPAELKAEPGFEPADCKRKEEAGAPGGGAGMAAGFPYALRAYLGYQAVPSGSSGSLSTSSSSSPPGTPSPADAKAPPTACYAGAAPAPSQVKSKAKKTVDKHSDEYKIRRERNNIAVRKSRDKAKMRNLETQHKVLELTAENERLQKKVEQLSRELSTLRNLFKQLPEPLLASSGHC
In short: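 HepG2 transiently transfected with multiplexed reporter units under cis-regulatory promoters reporting endogenous C/EBPb activity. After 24 h exposure, reporter mRNA assayed by RT-PCR, fluorescent labelling, HpaI digestion and capillary electrophoresis; bidirectional fitting versus DMSO.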

[3] = ATG_CMV_CIS: Attagene CIS-FACTORIAL HepG2 Assay for human CMV (Internal Marker) (AID 2282928); details: HepG2 CMV promoter reporter, transcription factor profiling; actives raise or lower the signal;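 further: endpoint acts as a background internal control marker rather than a target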
In short: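 Reporter transcripts from transfected HepG2 cells are isolated after 24 h of chemical dosing, reverse-transcribed and amplified. Fragments labeled with 6-FAM are cut with HpaI and quantified by capillary electrophoresis; DMSO defines baseline.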

[4] = ATG_DR4_LXR_CIS: Attagene CIS-FACTORIAL HepG2 Assay for human Liver X Receptor (LXR), DR4 submotif (AID 2282929); details: HepG2 Attagene DR4 cis-reporter, mRNA transcription; actives raise or lower the signal
In short: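 Transiently transfected HepG2 liver cells; cis-regulated reporters; 24 h dosing. RT-PCR plus CE read-out of reporter mRNA. DMSO baseline, bidirectional curve fitting.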

[5] = target: Aryl hydrocarbon receptor (Homo sapiens) (UniProt P35869); assay: ATG_Ahr_CIS: Attagene CIS-FACTORIAL HepG2 Assay for human Aryl Hydrocarbon Receptor (Ahr) (AID 2282930); details: HepG2 AhR cis-factorial reporter transcription; actives raise or lower the signal
Aryl hydrocarbon receptor (Homo sapiens), sequence (P35869 whole entry, looked up): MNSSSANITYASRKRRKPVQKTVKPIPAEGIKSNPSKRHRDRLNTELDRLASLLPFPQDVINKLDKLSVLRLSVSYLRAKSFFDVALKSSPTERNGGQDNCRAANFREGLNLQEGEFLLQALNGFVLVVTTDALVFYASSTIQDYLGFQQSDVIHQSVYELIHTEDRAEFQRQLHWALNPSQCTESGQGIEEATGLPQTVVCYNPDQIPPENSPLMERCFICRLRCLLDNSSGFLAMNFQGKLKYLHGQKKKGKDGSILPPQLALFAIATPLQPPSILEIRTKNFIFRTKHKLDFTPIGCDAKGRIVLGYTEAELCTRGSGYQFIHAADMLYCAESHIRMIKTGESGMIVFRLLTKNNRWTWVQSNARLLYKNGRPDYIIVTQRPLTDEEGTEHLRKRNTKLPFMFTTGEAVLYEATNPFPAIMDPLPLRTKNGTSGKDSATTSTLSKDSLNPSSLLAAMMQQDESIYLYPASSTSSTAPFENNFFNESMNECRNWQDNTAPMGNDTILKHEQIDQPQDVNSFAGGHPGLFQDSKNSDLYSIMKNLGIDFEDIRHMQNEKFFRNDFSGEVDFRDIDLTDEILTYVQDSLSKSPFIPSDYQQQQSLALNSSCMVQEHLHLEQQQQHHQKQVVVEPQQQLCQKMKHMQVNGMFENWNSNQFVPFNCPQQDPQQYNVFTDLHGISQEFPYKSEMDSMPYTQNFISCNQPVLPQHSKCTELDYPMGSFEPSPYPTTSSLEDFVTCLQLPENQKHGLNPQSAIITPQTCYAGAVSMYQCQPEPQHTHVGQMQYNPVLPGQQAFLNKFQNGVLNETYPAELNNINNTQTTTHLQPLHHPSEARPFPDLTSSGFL
In short: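 HepG2 cells transiently transfected with cis-element-driven multiplexed reporter units; endogenous AhR activity read as reporter mRNA 24 h after dosing, via RT-PCR, 6-FAM labelling, HpaI digestion and capillary electrophoresis. Bidirectional fit relative to DMSO.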

[6] = ATG_AP_1_CIS: Attagene CIS-FACTORIAL HepG2 Assay for human Activator Protein 1 (AP-1) (AID 2282931); details: HepG2 Attagene cis-factorial AP-1 reporter mRNA; actives raise or lower the signal
In short: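 We transfected HepG2 cells transiently with a set of cis-regulated reporter transcription units, dosed them for 24 h, and quantified reporter mRNA via RT-PCR and capillary electrophoresis, scoring gain or loss of signal relative to DMSO.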

[7] = ATG_AP_2_CIS: Attagene CIS-FACTORIAL HepG2 Assay for human Activator Protein 2 (AP-2) (AID 2282932); details: HepG2 AP-2 cis-reporter, Attagene transcription factor profiling; actives raise or lower the signal
In short: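 Liver-derived HepG2 line, cis-reporter system measuring endogenous factors; 24 h dosing; reporter mRNA detected by fluorescent RT-PCR and capillary electrophoresis.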

[8] = ATG_BRE_CIS: Attagene CIS-FACTORIAL HepG2 Assay for human Bone Morphogenetic Protein (BMP) Response Element (BRE) (AID 2282933); details: HepG2 BMP response element reporter, Attagene transcription factor profiling; actives raise or lower the signal
In short: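 HepG2 cells transiently transfected with multiplexed cis-element reporter units were dosed with chemical for 24 h. Reporter mRNA was measured by RT-PCR with fluorescent labelling, HpaI digestion and capillary electrophoresis; bidirectional fitting relative to DMSO.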

[9] = target: Retinoic acid receptor alpha (Homo sapiens) (UniProt P10276); assay: ATG_DR5_RAR_CIS: Attagene CIS-FACTORIAL HepG2 Assay for human Retinoic Acid Receptor Alpha (RARE), DR5 submotif (AID 2282934); details: HepG2 Attagene cis-factorial RARE DR5 reporter, mRNA; actives raise or lower the signal
Retinoic acid receptor alpha (Homo sapiens), sequence (P10276 whole entry, looked up): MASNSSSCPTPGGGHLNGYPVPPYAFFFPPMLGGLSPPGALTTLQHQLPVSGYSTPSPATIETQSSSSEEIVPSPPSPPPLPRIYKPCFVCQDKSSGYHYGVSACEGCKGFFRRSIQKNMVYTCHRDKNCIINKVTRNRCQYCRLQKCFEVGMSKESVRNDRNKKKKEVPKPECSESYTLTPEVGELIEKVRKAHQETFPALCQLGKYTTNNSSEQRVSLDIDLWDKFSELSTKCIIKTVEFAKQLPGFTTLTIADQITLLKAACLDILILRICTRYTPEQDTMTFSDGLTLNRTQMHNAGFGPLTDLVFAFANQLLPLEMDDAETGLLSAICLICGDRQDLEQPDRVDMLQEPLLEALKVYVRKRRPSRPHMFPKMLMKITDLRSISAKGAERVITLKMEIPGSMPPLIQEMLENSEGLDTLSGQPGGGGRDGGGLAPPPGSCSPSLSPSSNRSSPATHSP
In short: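 HepG2 cells transiently transfected with multiplexed reporter units; DR5 cis-element drives reporter through endogenous transcription factors. After 24 h dosing, reporter mRNA quantified by RT-PCR, fluorescent labeling, HpaI digestion and capillary electrophoresis; bidirectional fitting versus DMSO.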

[10] = target: Transcription factor E2F1 (Homo sapiens) (UniProt Q01094); assay: ATG_E2F_CIS: Attagene CIS-FACTORIAL HepG2 Assay for human E2F Transcription Factor 1 (AID 2282935); details: HepG2 Attagene cis-reporter, E2F reporter RNA transcripts; actives raise or lower the signal
Transcription factor E2F1 (Homo sapiens), sequence (Q01094 whole entry, looked up): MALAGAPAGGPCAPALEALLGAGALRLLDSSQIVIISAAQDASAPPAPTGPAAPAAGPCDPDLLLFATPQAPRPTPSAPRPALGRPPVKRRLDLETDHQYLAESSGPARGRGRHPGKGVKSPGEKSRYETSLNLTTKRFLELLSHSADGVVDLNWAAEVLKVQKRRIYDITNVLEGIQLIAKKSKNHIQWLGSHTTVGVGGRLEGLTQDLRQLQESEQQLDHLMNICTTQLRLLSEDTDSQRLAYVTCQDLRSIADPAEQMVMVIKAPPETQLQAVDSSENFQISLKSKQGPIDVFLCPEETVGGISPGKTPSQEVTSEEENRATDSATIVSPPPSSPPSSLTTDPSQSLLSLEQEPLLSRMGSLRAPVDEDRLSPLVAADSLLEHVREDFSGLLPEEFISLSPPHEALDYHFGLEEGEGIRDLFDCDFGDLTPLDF
In short: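 Liver-derived HepG2 cells expressing transfected promoter-driven reporter units received test chemical for 24 hours. Signal gains or losses were fitted bidirectionally against DMSO.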

[11] = ATG_E_Box_CIS: Attagene CIS-FACTORIAL HepG2 Assay for human Enhancer Box (E-box) (AID 2282936); details: HepG2 E-box cis-reporter transcription, actives raise or lower the signal
In short: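 In this cell-based setup, HepG2 cells bearing transfected promoter-driven reporter units were exposed to chemicals for 24 h; reporter transcripts were amplified, 6-FAM-labelled, cut with HpaI and sized by capillary electrophoresis.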

[12] = ATG_M_61_CIS: Attagene CIS-FACTORIAL HepG2 Assay for M61 Transcription Factor (Internal Marker) (AID 2282937); details: HepG2 Attagene CIS-FACTORIAL M61 internal marker reporter; actives raise or lower the signal
In short: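 Multiplexed reporter mRNA assay, HepG2 human hepatoma cells, 24 h treatment. Signal: FAM-labelled, HpaI-digested RT-PCR fragments by CE. Fit: bidirectional, baseline DMSO.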

[13] = ATG_EGR_CIS: Attagene CIS-FACTORIAL HepG2 Assay for human Early Growth Response 1 (EGR1) (AID 2282938); details: HepG2 Attagene CIS-FACTORIAL EGR reporter mRNA; actives raise or lower the signal
In short: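 Multiplexed cis-reporter system in human hepatoma HepG2 cells, transiently transfected. Cells are dosed for 24 h; reporter transcripts are amplified, fluorescently tagged and sized by capillary electrophoresis, with DMSO as negative control.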

[14] = ATG_M_19_CIS: Attagene CIS-FACTORIAL HepG2 Assay for M19 Transcription Factor (Internal Marker) (AID 2282939); details: HepG2 Attagene CIS-FACTORIAL M19 internal marker reporter; actives raise or lower the signal
In short: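 HepG2 cells transiently transfected with cis-regulated multiple reporter transcription units were dosed for 24 h; reporter mRNA was quantified by RT-PCR, 6-FAM primer-extension labelling, HpaI digestion and capillary electrophoresis, with bidirectional fitting against DMSO baseline.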

[15] = ATG_Ets_CIS: Attagene CIS-FACTORIAL HepG2 Assay for human Erythroblast Transformation Specific (ETS) (AID 2282941); details: HepG2 ETS cis-reporter transcription, actives raise or lower the signal
In short: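 Bidirectional fit versus DMSO of reporter mRNA signal, detected by RT-PCR and capillary electrophoresis in HepG2 cells transiently transfected with cis-element reporters and dosed 24 h.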

[16] = target: Hepatocyte nuclear factor 3-beta (Homo sapiens) (UniProt Q9Y261); assay: ATG_FoxA2_CIS: Attagene CIS-FACTORIAL HepG2 Assay for human Forkhead box A2 (FOXA2) (AID 2282942); details: HepG2 cis-reporter transcription factor activity, 24 h; actives raise or lower the signal
Hepatocyte nuclear factor 3-beta (Homo sapiens), sequence (Q9Y261 whole entry, looked up): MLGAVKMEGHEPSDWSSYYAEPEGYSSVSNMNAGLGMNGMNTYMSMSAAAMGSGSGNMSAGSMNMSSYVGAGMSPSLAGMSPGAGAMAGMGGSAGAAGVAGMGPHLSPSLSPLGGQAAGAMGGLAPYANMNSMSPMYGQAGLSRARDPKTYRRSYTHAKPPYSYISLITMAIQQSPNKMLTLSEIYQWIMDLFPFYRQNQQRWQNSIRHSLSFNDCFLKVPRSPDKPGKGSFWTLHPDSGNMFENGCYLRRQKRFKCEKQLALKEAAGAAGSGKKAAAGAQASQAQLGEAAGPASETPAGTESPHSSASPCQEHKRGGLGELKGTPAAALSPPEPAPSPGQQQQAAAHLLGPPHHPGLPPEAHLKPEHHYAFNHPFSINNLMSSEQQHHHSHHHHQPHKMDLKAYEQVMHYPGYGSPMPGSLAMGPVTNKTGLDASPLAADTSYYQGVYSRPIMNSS
In short: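 Multiplexed cis-element reporter assay in transiently transfected HepG2. Twenty-four hours post-dosing, RNA was reverse-transcribed, amplified, FAM-labelled, HpaI-digested and separated by CE. Activity gain or loss relative to DMSO.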

[17] = ATG_FoxO_CIS: Attagene CIS-FACTORIAL HepG2 Assay for human Forkhead box O (FoxO) (AID 2282943); details: HepG2 Attagene cis-reporter, FoxO element, mRNA; actives raise or lower the signal
In short: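 HepG2 cells transiently transfected with cis-element-driven reporter units report endogenous FoxO activity. After 24 h chemical exposure, reporter mRNA quantified by RT-PCR, fluorescent labeling, HpaI digestion and capillary electrophoresis; bidirectional fit versus DMSO.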

[18] = ATG_GATA_CIS: Attagene CIS-FACTORIAL HepG2 Assay for human GATA Binding Protein (AID 2282944); details: HepG2 GATA cis-element reporter, Attagene multiplex mRNA; actives raise or lower the signal
In short: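 HepG2 cells transiently transfected with multiplexed cis-element reporter units reflecting endogenous transcription factor activity; reporter mRNA measured after 24 h dosing by RT-PCR, 6-FAM labeling, HpaI digestion and capillary electrophoresis. Bidirectional fitting versus DMSO baseline.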

[19] = ATG_GLI_CIS: Attagene CIS-FACTORIAL HepG2 Assay for human Zinc Finger Protein GLI1 (AID 2282945); details: HepG2, Attagene cis-factorial reporter mRNA, GLI element; actives raise or lower the signal
In short: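 Transiently transfected HepG2 cells report endogenous transcription factor activity via cis-element-driven reporter units. After 24 h compound exposure, reporter mRNA was measured by RT-PCR with capillary electrophoresis; bidirectional fitting against DMSO baseline.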

[20] = ATG_ERE_CIS: Attagene CIS-FACTORIAL HepG2 Assay for Estrogen Response Element (ERE) (AID 2282940); details: HepG2 ERE cis-reporter, Attagene RNA transcript; actives raise or lower the signal
In short: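 HepG2 cells transiently transfected with cis-promoter-driven multiplexed reporter transcription units report endogenous TF activity. After 24 h compound exposure, reporter mRNA is quantified by RT-PCR with capillary electrophoresis fluorescence; bidirectional fitting versus DMSO baseline.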

Measured: AC50

CC1(C)CCC[C@]2(C)[C@H]3CCO[C@]3(C)CC[C@@H]12
active: [6] 151 µM | [11] 58.3 µM
not listed: [20]
inactive: all other assays above

Nc1ccn([C@H]2CS[C@@H](CO)O2)c(=O)n1
not listed: [20]
inactive: all other assays above

C=C(C)C(=O)OCCOC1CC2CC1C1C=CCC21 (stereo unspecified)
not listed: [20]
inactive: all other assays above

Nc1c(Cl)cc(Cl)cc1[N+](=O)[O-]
active: [3] 69.1 µM | [11] 92 µM
not listed: [15]
inactive: all other assays above

O=CN1CCOCC1
inactive: all assays above

Cc1ncc[nH]1
not listed: [20]
inactive: all other assays above

C=CC(=O)OCCCC
not listed: [20]
inactive: all other assays above

C1CCCCC1
not listed: [20]
inactive: all other assays above

CCCC(C)C(O)CC (stereo unspecified)
not listed: [20]
inactive: all other assays above

CCOc1ccccc1O
not listed: [20]
inactive: all other assays above

CC(=O)NCCO
not listed: [20]
inactive: all other assays above

CCCCCCCCCCCCN1CCCCCC1=O
active: [4] 18.6 µM | [6] 11.1 µM | [8] 16.4 µM | [11] 16.3 µM
not listed: [20]
inactive: all other assays above

O=C1CCCC=CCCCCCCCCCC1
active: [3] 44.1 µM | [4] 33.4 µM | [6] 50.3 µM
not listed: [20]
inactive: all other assays above

CC=CC=CCOC(=O)C(C)C
active: [4] 130 µM | [6] 100 µM
not listed: [20]
inactive: all other assays above

CC(=O)OCCCc1ccccc1
not listed: [20]
inactive: all other assays above

From PubChem BioAssay (EPA / NIEHS)
